# Results taken from PubChem BioAssay (NCATS).
# Several values for one entry are separate records, joined by “and”; a condition that tells them apart may be missing. Equal values may be shown once. Results filed as inconclusive are left out. Unmarked numbers belong to inactive results. Activity calls are given as the source filed them. Calls come from the whole dose curve; as a rule, active = well fitted cell-killing curve with a large enough effect; inconclusive = small, poorly fitted or top-dose-only effect, or effect the other way; inactive = flat fitted curve, though single readings scatter.
# Experiment: Cell Viability - HUV-EC-C (AID 542); note: nearly all actives have a fitted effect of over 35% in size
# Conditions: HUV-EC-C endothelial cell viability, qHTS; series mostly up to 92.2 µM; activity change, negative = cytotoxicity: at the top concentration
# Source text: NIH Chemical Genomics Center [NCGC]
# NIH Molecular Libraries Screening Centers Network [MLSCN]
# National Institutes of Environmental Health Sciences [NIEHS]
# National Toxicology Program [NTP]
# We have developed a 1536-well cell-based assay for quantitative high throughput screening (qHTS) against a number of cell lines to determine in vitro cytotoxicity of small molecules. This particular assay uses the HUV-EC-C cell line which is derived from normal human vascular endothelial cells.
# NCGC Assay Protocol Summary:
# The CellTiter-Glo luminescent cell viability assay (Promega) is a homogeneous method to measure the number of viable cells in culture. The end point readout of this assay is based on quantitation of intracellular ATP, an indicator of metabolic activity, using the luciferase reaction. Luciferase catalyzes the oxidation of beetle Luciferin to oxyluciferin and light in the presence of ATP. The luminescent signal is proportional to amount of ATP present.
# Using the CellTiter-Glo luminescent cell viability assay, the amount of cellular ATP was measured in the HUV-EC-C cell line with complete culture medium following compound treatment for 40 hours. The assay was performed in opaque white Kalypsys 1536-well plates. In the screen, tamoxifen and doxorubicin were used as positive controls. Library compounds were measured for their ability to cause acute toxicity in the cell line, as reflected by a decrease in intracellular ATP levels, in a concentration-dependent manner. […] AC50 values were determined from concentration-response data modeled with the standard Hill equation.
# qHTS protocol for CellTiter Glo HUV-EC-C cellular assay
# [Step] [Parameter] [Value] [Description]
# 1. Reagent; 5 uL; 1000 HUV-EC-C cells/well
# 2. Time; 5 hr; 37 °C incubation
# 4. Controls; 23 nL; Tamoxifen 0.34 uM to 100 uM & Doxorubicin 0.02 nM to 100 uM
# 5. Time; 40 hr; 37 °C incubation
# 6. Reagent; 5 uL; CellTiter Glo reagent
# 7. Time; 20 min; Room Temperature
# 8. Detection; Luminescence; Viewlux plate reader
# Keywords: cell viability, cytotoxicity, HUV-EC-C cell line, luminescence, NTPHTS, NTPHTS_NCGC, NIEHS, EPA, DSSTox, MLSMR, MLSCN, NIH Roadmap, qHTS, NCGC
# % is set by controls: 0 for no effect and ±100 for the full control effect; potency is the fitted concentration of half-maximal effect.
Compound,Potency,"activity change, negative = cytotoxicity [%]"
CCOC(=O)c1ccccc1C(=O)OCC,inactive,
COc1ccc2c(c1OC)C(=O)OC2C1c2cc3c(cc2CCN1C)OCO3 (stereo unspecified),,15.2
O=C(O)C(Cl)(Cl)Cl,inactive,
[O]=[Cd],,8.24
[O]=[Cr](=[O])([OH])[O][Cr](=[O])(=[O])[OH],3.98 µM (active) and 20 µM (active) and 5.01 µM (active),
CC(C)Nc1ccc(Nc2ccccc2)cc1,12.6 µM (active),
NNC(N)=O,,-0.377
O=C1C2CC=CCC2C(=O)N1SC(Cl)(Cl)Cl (stereo unspecified),50.1 µM (active) and 25.1 µM (active),
Oc1cc(Cl)c(Cl)cc1Cl,,-8.58
CC(C)(C)c1cc(O)ccc1O,,-25.3
S=C=S,,9.8
C[C@H]1CC[C@@H]2[C@@H](C)[C@H]3[C@H](C[C@H]4[C@@H]5CC=C6CC(O[C@@H]7O[C@H](CO)[C@H](O)[C@H](O[C@@H]8O[C@H](CO)[C@@H](O)[C@H](O)[C@H]8O)[C@H]7O[C@H]7O[C@@H](C)[C@H](O)[C@@H](O)[C@H]7O)CC[C@]6(C)[C@H]5CC[C@]34C)N2C1 (stereo partly specified),31.6 µM (active),
[Cl-].[Cl-].[Hg+2],10 µM (active),
CCCCCCCCOC(=O)c1ccccc1C(=O)OCCCCCCCC,,5.12
CC(C)CCON=O,,-3.03
O=C1C=CC(=O)C=C1,,-7.1

Compound,Potency,"activity change, negative = cytotoxicity [%]"
O=[N+]([O-])c1ccccc1,,3.35
C=CCN=C=S,,9.5
O=Cc1ccco1,,1.38
C[C@]12CCC(=O)C[C@@H]1CC[C@@H]1[C@@H]2CC[C@]2(C)[C@@H](O)CC[C@@H]12,,-12.7
CCCCCl,,2.44
O=CC=O,,-10.6
COC1=CC(=O)O[C@@H](/C=C/c2ccccc2)C1,,9.66
ClCC1CO1 (stereo unspecified),,-1.19
O=[N+]([O-])c1ccc(F)c([N+](=O)[O-])c1,,22.1
C[C@H]1CCC[C@H](O)CCCCCc2cc(O)cc(O)c2C(=O)O1,,19.9
Clc1ccccc1Cl,,12.5
ClC(Cl)(Cl)Cl,inactive,
O=C1CCO1,,12.6
O=C/C=C/c1ccccc1,inactive,
ClC=C(Cl)Cl,,6.15
